Results taken from PubChem BioAssay AID1159580 (chemical genetic matrix, 2015).
Several values for one entry are separate records, joined by “and”; a condition that tells them apart may be missing. Identical values can stand only once. In all, about 5,500 compounds went through this assay and about 2,000 (36%) were called active. Inconclusive results (about 18%) are left out. No stated cut-off is given here; in the data, active means normalized growth mostly below about 0.91 (no sharp cut-off); inconclusive means no clear call, values can overlap the other calls; inactive means mostly above about 0.92. The list shows a part of the results.

Experiment: chemical genetic growth profiling, strain panel (AID 1159580);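 further: tested at 20 µM; growth read once vehicle control cultures reached saturation at 30 °C; 1 = growth at the plate median or of vehicle wells; lower values mean less growth of the strain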
Details: S. cerevisiae deletion strains, growth OD
[1] = locus YAL040C, strain CLN3, hits give low values
[2] = locus YDR150W, strain NUM1, hits give low values
[3] = locus YER002W, strain NOP16, hits give low values
[4] = locus YGR078C, strain PAC10, hits give low values
[5] = locus YGR229C, strain SMI1, hits give low values
[6] = locus YNL175C, strain NOP13, hits give low values
[7] = locus YNL197C, strain WHI3, hits give low values
[8] = locus YNL224C, strain SQS1, hits give low values
[9] = locus YOR083W, strain WHI5 (second series), hits give low values
[10] = locus YCL061C, strain MRC1 (second series), hits give low values
[11] = locus YDR363W, strain ESC2, hits give low values
[12] = locus YMR307W, strain GAS1, hits give low values
[13] = locus YNL153C, strain GIM3, hits give low values
[14] = locus YNL322C, strain KRE1, hits give low values
[15] = locus YPL055C, strain LGE1, hits give low values

Measured: normalized growth

CC(Cc1ccc(OCC(=O)O)cc1)NCC(O)c1cccc(Cl)c1 (configuration not stated)
inactive: [1] 0.97 | [3] 1.01 | [4] 1.01 | [5] 1.02 | locus YNL128W, strain TEP1, hits give low values 1.02 | [6] 0.984 | [7] 0.979 | [8] 0.99 | [9] 0.977
active: [2] 0.182

C[C@H](Cc1ccc2c(c1)OC(C(=O)O)(C(=O)O)O2)NC[C@H](O)c1cccc(Cl)c1
inactive: [1] 1.02 | [10] 1.01 | [11] 0.998 | [3] 0.992 | [4] 1.01 | [5] 1.01 | [12] 1.02 | [13] 0.967 | [6] 1 | [7] 0.987 | [8] 1 | [14] 1 | [9] 0.985

CN(C(=O)Cc1ccc(Cl)c(Cl)c1)C(CN1CCCC1)c1cccc(OCC(=O)O)c1 (configuration not stated)
inactive: [1] 0.998 | [10] 0.995 | [2] 1 | [11] 0.961 | [3] 0.992 | [12] 0.989 | [13] 1.01 | [6] 0.995 | [7] 0.997 | [8] 0.99 | [9] 0.999 | [15] 1.01

CO[C@@H]1[C@@H](O[C@@H]2O[C@H](C)[C@@H](O[C@H]3C[C@@](C)(O)[C@H](O)[C@H](C)O3)[C@H](N(C)C)[C@H]2O)[C@@H](CC=O)C[C@@H](C)[C@@H](O[C@H]2CC[C@H](N(C)C)[C@@H](C)O2)/C=C/C=C/C[C@H](C)OC(=O)C[C@H]1O
inactive: locus YAL021C, strain ccr4, hits give low values 1.02 | locus YAL026C, strain drs2, hits give low values 1.01 | locus YAL030W, strain snc1, hits give low values 0.997 | locus YBL061C, strain skt5, hits give low values 1.02 | locus YBR009C, strain hhf1, hits give low values 1.01 | locus YBR021W, strain FUR4, hits give low values 1.03 | locus YBR023C, strain chs3, hits give low values 1.01 | locus YBR171W, strain sec66, hits give low values 1.02 | locus YBR229C, strain ROT2, hits give low values 1.02 | locus YBR231C, strain swc5, hits give low values 1.02 | locus YBR279W, strain paf1, hits give low values 1.03 | locus YCL011C, strain gbp2, hits give low values 1.01 | locus YCL016C, strain dcc1, hits give low values 1.01 | locus YCL029C, strain bik1, hits give low values 1 | locus YCL061C, strain MRC1, hits give low values 1.01 | locus YCL069W, strain vba3, hits give low values 1.01 | locus YCR088W, strain abp1, hits give low values 1.02 | locus YDL005C, strain med2, hits give low values 1.01 | locus YDL035C, strain GPR1, hits give low values 1 | locus YDL040C, strain nat1, hits give low values 1.02 | locus YDL074C, strain BRE1, hits give low values 1.04 | locus YDL101C, strain DUN1, hits give low values 1.01 | locus YDL185W, strain tfp1, hits give low values 0.976 | locus YDL192W, strain arf1, hits give low values 0.998 | locus YDR001C, strain nth1, hits give low values 1.01 | locus YDR069C, strain doa4, hits give low values 1 | locus YDR101C, strain arx1, hits give low values 1.02 | locus YDR137W, strain rgp1, hits give low values 1.02 | [2] 1.02 | locus YDR159W, strain sac3, hits give low values 1.01 | locus YDR162C, strain NBP2, hits give low values 1.01 | locus YDR195W, strain ref2 1 | locus YDR297W, strain sur2, hits give low values 1.01 | locus YDR318W, strain mcm21, hits give low values 0.996 | locus YDR334W, strain swr1, hits give low values 1.03 | locus YDR335W, strain msn5, hits give low values 1.01 | locus YDR388W, hits give low values 1 | locus YDR392W, strain spt3, hits give low values 1.02 | locus YDR502C, strain sam2, hits give low values 0.989 | locus YEL003W, strain gim4, hits give low values 1.01 | locus YEL037C, strain rad23, hits give low values 1.01 | locus YEL061C, strain CIN8 (second series), hits give low values 1.01 | locus YEL061C, strain CIN8, hits give low values 1.01 | locus YER015W, strain faa2, hits give low values 1 | locus YER016W, strain bim1, hits give low values 1.01 | locus YER110C, hits give low values 0.967 | locus YER111C, strain swi4, hits give low values 1.01 | locus YER155C, strain BEM2 (second series), hits give low values 1.02 | locus YER155C, strain BEM2, hits give low values 1.01 | locus YER167W, strain BCK2, hits give low values 1.02 | locus YFR010W, strain ubp6, hits give low values 1.02 | locus YGL078C, strain dbp3, hits give low values 0.982 | locus YGL086W, strain mad1, hits give low values 0.994 | locus YGL167C, strain pmr1, hits give low values 1.01 | locus YGL173C, strain kem1, hits give low values 1.01 | locus YGL227W, strain vid30, hits give low values 1.02 | locus YGL240W, strain doc1, hits give low values 0.999 | locus YGL248W, strain PDE1, hits give low values 1.02 | locus YGL253W, strain hxk2, hits give low values 1.01 | [4] 1.01 | locus YGR135W, strain pre9, hits give low values 0.955 | [5] 1.03 | locus YGR252W, strain gcn5, hits give low values 0.95 | locus YHR013C, strain ard1, hits give low values 1.03 | locus YHR027C, strain rpn1, hits give low values 1.01 | locus YHR030C, strain SLT2, hits give low values 1.02 and 0.972 | locus YHR079C, strain IRE1 (second series), hits give low values 1 | locus YHR079C, strain IRE1, hits give low values 0.961 | locus YHR094C, strain hxt1, hits give low values 1 | locus YHR129C, strain ARP1, hits give low values 1.02 | locus YHR142W, strain chs7, hits give low values 1 | locus YHR200W, strain rpn10, hits give low values 0.984 | locus YIL066C, strain RNR3, hits give low values 1.03 | locus YIL073C, strain SPO22, hits give low values 0.928 | locus YIL125W, strain kgd1, hits give low values 0.997 | locus YIR030C, strain dcg1, hits give low values 1 | locus YJL092W, strain hpr5, hits give low values 1.01 | locus YJL095W, strain BCK1 (second series), hits give low values 1.01 | locus YJL095W, strain BCK1, hits give low values 1.01 and 0.969 | locus YJL115W, strain asf1, hits give low values 1.02 | locus YJL129C, strain trk1, hits give low values 1 | locus YJL134W, strain LCB3, hits give low values 1.01 | locus YJL154C, strain vps35, hits give low values 1.02 | locus YJL164C, strain tpk1, hits give low values 1 | locus YJL166W, strain qcr8, hits give low values 1.02 | locus YJL168C, strain set2, hits give low values 0.979 | locus YJL187C, strain SWE1 (second series), hits give low values 1.02 | locus YJL187C, strain SWE1, hits give low values 1.01 | locus YJR043C, strain POL32, hits give low values 1 | locus YJR066W, strain TOR1, hits give low values 0.922 | locus YJR075W, strain HOC1, hits give low values 0.991 | locus YKL009W, strain mrt4, hits give low values 0.969 | locus YKL068W, hits give low values 1.02 | locus YKL085W, strain MDH1 (second series), hits give low values 1.01 | locus YKL085W, strain MDH1, hits give low values 1.01 | locus YKL160W, strain elf1, hits give low values 1.02 | locus YKR001C, strain vps1, hits give low values 0.982 | locus YKR026C, strain gcn3, hits give low values 1.02 | locus YKR091W, strain srl3, hits give low values 1.01 | locus YLL001W, strain dnm1, hits give low values 1.01 | locus YLL026W, hits give low values 1.01 | locus YLL041C, strain sdh2, hits give low values 1.01 | locus YLR027C, strain aat2, hits give low values 1.01 | locus YLR039C, strain RIC1, hits give low values 0.943 | locus YLR058C, strain SHM2, hits give low values 1.02 | locus YLR102C, strain apc9, hits give low values 0.997 | locus YLR113W, strain HOG1, hits give low values 0.965 | locus YLR221C, strain rsa3, hits give low values 1 | locus YLR258W, strain gsy2, hits give low values 1.01 | locus YLR262C, strain YPT6 (second series), hits give low values 1.02 | locus YLR262C, strain YPT6, hits give low values 0.989 | locus YLR268W, strain sec22, hits give low values 0.996 | locus YLR320W, strain mms22, hits give low values 1.02 | locus YLR330W, strain CHS5, hits give low values 1.01 | locus YLR342W, strain FKS1 (second series), hits give low values 0.999 | locus YLR342W, strain FKS1, hits give low values 1.02 | locus YLR357W, strain rsc2, hits give low values 1.02 | locus YLR370C, strain arc18, hits give low values 1.01 | locus YLR371W, strain rom2, hits give low values 1 | locus YLR384C, strain iki3, hits give low values 1.03 | locus YLR418C, strain cdc73, hits give low values 0.967 | locus YML016C, strain PPZ1, hits give low values 1.01 | locus YML032C, strain rad52, hits give low values 0.955 | locus YML120C, strain ndi1, hits give low values 1.01 | locus YML124C, strain tub3, hits give low values 1 | locus YMR058W, strain fet3, hits give low values 1.02 | locus YMR078C, strain ctf18, hits give low values 0.993 | locus YMR125W, strain sto1, hits give low values 1.01 | locus YMR129W, hits give low values 1.02 | locus YMR205C, strain PFK2, hits give low values 1.03 | locus YMR223W, strain ubp8, hits give low values 0.975 | locus YMR231W, strain pep5, hits give low values 1 | locus YMR263W, strain SAP30, hits give low values 1.01 | [12] 0.959 | locus YNL067W, strain RPL9B, hits give low values 1.01 | locus YNL071W, strain lat1, hits give low values 1 | [13] 1.01 | locus YNL183C, strain NPR1, hits give low values 0.921 | locus YNL209W, strain ssb2, hits give low values 1.02 | locus YNL233W, strain BNI4, hits give low values 1 | locus YNL248C, strain rpa49, hits give low values 1.01 | locus YNL250W, strain rad50, hits give low values 0.989 | locus YNL271C, strain bni1, hits give low values 1 | locus YNL298W, strain CLA4, hits give low values 0.997 | locus YNL307C, strain MCK1, hits give low values 0.993 | locus YNL322C, strain KRE1 (second series), hits give low values 1.01 | [14] 1.02 | locus YNR049C, strain mso1, hits give low values 1.02 | locus YNR052C, strain pop2, hits give low values 0.996 | locus YOL012C, strain htz1 0.441 | locus YOL147C, strain pex11, hits give low values 0.991 | locus YOR001W, strain rrp6, hits give low values 0.998 | locus YOR061W, strain CKA2, hits give low values 1.01 | locus YOR069W, strain VPS5, hits give low values 1.01 | locus YOR070C, strain gyp1, hits give low values 1.01 | locus YOR080W, strain dia2, hits give low values 1.01 | locus YOR083W, strain WHI5, hits give low values 1.02 | locus YOR106W, strain vam3, hits give low values 1.03 | locus YOR136W, strain idh2, hits give low values 1 | locus YOR144C, strain elg1, hits give low values 0.992 | locus YOR184W, strain ser1, hits give low values 0.967 | locus YOR231W, strain MKK1, hits give low values 0.973 | locus YOR265W, strain rbl2, hits give low values 1.01 | locus YOR270C, strain vph1, hits give low values 0.997 | locus YOR290C, strain snf2, hits give low values 1 | locus YOR316C, strain cot1, hits give low values 1.01 | locus YPL051W, strain arl3, hits give low values 1.01 | [15] 1.03 | locus YPL078C, strain atp4, hits give low values 1.01 | locus YPL106C, strain sse1, hits give low values 1.04 | locus YPL240C, strain hsp82, hits give low values 1.01 | locus YPL256C, strain CLN2, hits give low values 1 | locus YPR119W, strain clb2, hits give low values 0.994 | locus YPR141C, strain kar3, hits give low values 1.02 | locus YPR163C, strain tif3, hits give low values 1.01 | locus YPR167C, strain met16, hits give low values 1 | strain wtn01, hits give low values 0.989
